# This is part of a sample that, as a whole, favours compounds with a hit. Of some 83,000 tested, about 20% had one in any assay.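 Testing used 96-well plates and a 48-hour single-concentration exposure. Example: -40 means 40% of the starting cells died.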 The source made the active and inactive calls. Rule for the calls: active = growth percent below 10; inactive = the rest.
# Tested on: MDA-MB-231 breast
# Test: NCI-60 one-dose screen, 48 h (100 = growth as untreated, 0 = no growth, -100 = all killed)
# Settings: 10 µM unless noted
row,Compound,growth
1,CC[C@H](C)[C@H](N)C(=O)O,97.7% (inactive)
2,COc1ccc2c(c1)sc1nc(-c3ccccc3)c(-c3cccc4ccccc34)n12,39.7% (inactive)
3,Cc1ccc(C)c(NC(=O)c2sc3c(=O)[nH]cnc3c2C)c1,97.4% (inactive)
4,Cc1ccncc1NC=O,110% (inactive)
5,COc1ccc(/C(C)=N/NC(=O)CSc2nc3ccccc3c(=O)n2CCc2ccc(S(N)(=O)=O)cc2)cc1,-10.9% (active)
6,COC(=O)OC1C(O[C@H]2C[C@H]3[C@@H]4CC=C5C[C@@H](O)CC[C@]5(C)[C@H]4CC[C@]3(C)[C@H]2[C@H](C)C(=O)CCC(C)C)OCC(O)C1OC1OCC(O)C(O)C1OC(=O)c1ccc(OC)cc1 (some centres undefined),22.7% (inactive)
7,O=C1CCCN1C1CCN2CCCc3cccc1c32 (centres undefined),101% (inactive)
8,CC1OC(n2c3ccccc3c3c4c(c5c6ccccc6[nH]c5c32)C(=O)N(CCN[C@H]2CCC[C@@H]2N)C4=O)CC(O)C1O (some centres undefined),37.5% (inactive)
9,COc1ccc2[nH]cc(C3(c4c[nH]c5ccc(OC)cc45)C(=O)Nc4ccc(F)cc43)c2c1,101% (inactive)
10,c1cc2c(cc1-c1cnc3nonc3n1)OCO2,75.1% (inactive)
11,Nc1c(C(=O)Nc2cccc(Cl)c2)sc2nc3c(cc12)C(=O)CCC3,43.9% (inactive)
12,O=C(Nc1ccc(Br)cc1)c1ccc(Cl)c(Cl)c1,56% (inactive)
13,O=C(CSc1nc2c(n1Nc1ccccc1)-c1ccccc1SC2)Nc1nccs1,88.7% (inactive)
14,COc1ccc(-c2nc3c(c(-c4ccc(Cl)cc4)nn3-c3ccccc3)c(-c3ccc(O)cc3)c2C#N)cc1,65.6% (inactive)
15,c1csc(-c2cnc3nonc3n2)c1,82% (inactive)
16,CC1(C)CC(=O)c2cc3c(N)c(C(=O)Nc4ccc(Cl)cc4)sc3nc2C1,115% (inactive)
17,CN1C(=O)C(C(=O)/C=C/c2ccccc2C(=O)O)C(=O)N(C)C1=O,109% (inactive)
18,CC(NC(=O)c1ccccc1)C(=O)Nc1ccccc1 (centres undefined),115% (inactive)
19,CN1CCC2(CC1)N=C(SCC(=O)Nc1cnc3ccccc3c1)C(c1ccc(Br)cc1)=N2,-40.5% (active)
20,CSc1nc(N)c2[nH]c(-c3cc4ccccc4[nH]c3=O)nc2n1,98.8% (inactive)

row,Compound,growth
1,C=CC(=O)N1CN(C(=O)C=C)CN(C(=O)C=C)C1,103% (inactive)
2,CC(C)(C)[Si](C)(C)OC1[C@@H](O[Si](C)(C)C(C)(C)C)[C@@H](CNC(=O)NC(=O)NC(=O)CCl)O[C@H]1n1cnc2c(NC(=O)Nc3ccccc3)ncnc21 (some centres undefined),-28.3% (active)
3,CCCCCCCC/C=C/CCCCCCCC1=NC(C)(C)CN1c1ccccc1,103% (inactive)
4,CCCCCCCCN(CCCCCCCC)C(=O)CCl,104% (inactive)
5,COc1cc(OC)c(Cl)cc1N,94.8% (inactive)
6,CNC(=O)c1c(NC(=O)c2ccc(C(C)C)cc2)sc2c1CCC(=O)C2,-55.9% (active)
7,COc1nccc2c(Sc3ccccc3)nc(N)nc12,100% (inactive)
8,Nc1c(C(=O)Nc2ccccc2)sc2nc3c(cc12)C(=O)CCC3,52.1% (inactive)
9,CCC(=O)NC1=C(Cl)C(=O)C(NC(=O)CC)=C(Cl)C1=O,91.6% (inactive)
10,CCCCCCCCCCCCC1CCC(=O)O1 (centres undefined),103% (inactive)
11,CCN1C(=O)N(CC)C2C1NC(=O)N2/N=C/C=C/c1ccccc1 (centres undefined),71.5% (inactive)
12,CN(C)CCCN1c2ccccc2CCc2ccccc21,79% (inactive)
13,CC(CN1CCN(CC(C)Nc2ccnc3cc(Cl)ccc23)CC1)Nc1ccnc2cc(Cl)ccc12 (centres undefined),-19% (active)
14,S=C(S)Oc1cccc2cccnc12,111% (inactive)
15,CCn1c(Cc2ccccc2Nc2c(Cl)cccc2Cl)nnc1SCC(=O)Nc1cccc(OC)c1,61.6% (inactive)
16,CCc1onc(-c2ccc(OC)cc2)c1-c1ccccc1OCCN(CC)CC,93.3% (inactive)
17,COc1ccc(-c2cc(-c3ccc(OC)cc3)c3sc(=O)[nH]c3n2)cc1,87.6% (inactive)
18,COc1ccc2nc3ccccc3c(NCc3ccc(C)cc3)c2c1,33.6% (inactive)
19,CS(=O)(=O)c1ccc(C(=O)Nc2ccc(Cl)c(-c3ccccn3)c2)c(Cl)c1,30.2% (inactive)

# Reference: PubChem BioAssay (NCI)
